In PubChem BioAssay AID2013 (Sanford-Burnham Center for Chemical Genomics, 2009):
Screen size: about 290,000 compounds; about 370 (0.13%) were called active.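 The calls were made as follows: active = spots per cell inhibited over 60%, with over 100 cells counted and total cytoplasm intensity under 500,000; inconclusive = wells with under 100 cells, flagged as likely toxic; inactive = the rest.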 Only a selection was taken, and actives are over-represented in it overall. Potency and affinity values are given separately.

Biological target: G-protein coupled receptor 55 (Homo sapiens) (UniProt Q9Y2T6)
Sequence (Q9Y2T6 whole entry, looked up): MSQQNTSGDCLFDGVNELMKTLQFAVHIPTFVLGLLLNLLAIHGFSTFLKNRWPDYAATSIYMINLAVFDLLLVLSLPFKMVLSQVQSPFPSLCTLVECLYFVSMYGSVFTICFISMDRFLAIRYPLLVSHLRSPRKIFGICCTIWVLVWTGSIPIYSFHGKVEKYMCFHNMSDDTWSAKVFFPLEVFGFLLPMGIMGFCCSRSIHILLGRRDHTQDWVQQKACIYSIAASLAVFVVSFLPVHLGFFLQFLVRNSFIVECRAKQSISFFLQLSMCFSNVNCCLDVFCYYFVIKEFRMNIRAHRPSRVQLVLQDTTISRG
Test: GPR55 antagonists blocking LPI-driven arrestin recruitment, primary screen, imaging, U2OS, beta-arrestin-GFP, LPI agonist (AID 2013);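 also: U2OS cells stably carrying GPR55 and arrestin-GFP stimulated by 5 µM LPI near EC80; imaged beta-arrestin-GFP aggregate spots per cell after agonist stimulation; plate controls were LPI-stimulated DMSO wells for no effect and DMSO wells without LPI for full effect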
Settings: U2OS GPR55 beta-arrestin-GFP translocation imaging, LPI antagonism; at 10 µM; stronger effect = higher value

inhibition, active:
COC(=O)c1c(NC(NC(=O)C(C)C)C(Cl)(Cl)Cl)sc2c1CCCC2 (stereo not given) 76.3%, Cc1ccc(OCCN2CCN(CC(O)Cn3c4ccccc4c4ccccc43)CC2)cc1 (stereo not given) 72.6%, CC(=O)NC1=NC(=O)/C(=C/c2cn(C(C)=O)nc2-c2ccccc2)S1 100%, CCC(C)n1c(SCC(=O)NC(=O)c2cccn2C)nc2ccccc2c1=O (stereo not given) 99.6%, C=CCN(C(=O)CNC(=O)c1ccco1)C(C(=O)NC1CCCCC1)c1ccc(F)cc1 (stereo not given) 73.3%, CCOC(=O)c1c(NC(=O)C2=C(C)NC(=S)NC2c2ccc(F)cc2)sc(C)c1C (stereo not given) 64.1%

inhibition, inactive:
CCc1nonc1NC(=O)c1oc2ccccc2c1C 10%, CCOC(=O)N1CCN(C(=O)CS(=O)Cc2nc(-c3cccc(C)c3)oc2C)CC1 (stereo not given) -4.3%, CCOC(=O)c1cnc2c(c(C)nn2C)c1Oc1cc(Cl)cc(Cl)c1 -4.2%, N=c1c2c(-c3ccccc3)c(-c3ccccc3)n(Cc3ccco3)c2ncn1Cc1ccco1 29.6%, CCc1ccc(CN2CCCC(C(=O)N3CCCCC3)C2)cc1 (stereo not given) 12%, O=S(=O)(c1ccc(Br)cc1)c1nc(-c2ccco2)oc1NCC1CCCO1 (stereo not given) -16.8%, CN(C)S(=O)(=O)N1CCN(C(=O)c2cccc(Br)c2)CC1 1.7%, COc1ccc(C(=O)N[C@H](C(=O)NCC2CCCCC2)C(C)C)cc1 6.5%, Cc1cccc(C(=O)Oc2ccc(/C=N/NC(=O)c3ccc(O)cc3)cc2)c1 0.3%, COc1cc(/C=C2/C(=O)NN(c3ccc(C)c(Cl)c3)C2=O)cc([N+](=O)[O-])c1O 2.2%, COc1ccc(C(OC(=O)c2ccco2)C(=O)NCc2ccco2)cc1 (stereo not given) 14.6%, O=C(COC(=O)c1cc(S(=O)(=O)N2CCc3ccccc3C2)ccc1Cl)NCc1ccco1 7.3%, COc1ccc(-c2nn(-c3ccccc3)cc2/C=C2/SC(=S)N(CCC(=O)O)C2=O)cc1 2.4%, CCN(Cc1ccccc1)C(=O)CCCOc1ccccc1 -2%, Cc1sc(NC(=O)c2cc(-c3ccc(Cl)cc3)nc3ccccc23)c(C(N)=O)c1C 28.7%, CC(C)(C)n1nnnc1C(c1cccs1)N(Cc1cccnc1)CC1CCCO1 (stereo not given) 4.3%, O=C(O)c1cc(NC(=O)c2ccc(Cl)c([N+](=O)[O-])c2)cc(C(=O)O)c1 6.4%, Cc1ccc(NC2=NCC(Cc3ccc(Br)cc3)S2)cc1 (stereo not given) 49%, Cc1cc(C)n(CC(=O)O)c(=O)c1[N+](=O)[O-] 1.7%, CCC(C)c1ccc(S(=O)(=O)N2CCN(S(=O)(=O)c3ccc(NC(C)=O)cc3)CC2)cc1 (stereo not given) 6.4%, COc1ccc(C)cc1Nc1n[n+](-c2ccccc2)c(-c2ccc(C(=O)O)cc2)s1 4.6%, O=C1N=C(N2CCOCC2)S/C1=C\c1ccc(-c2ccccc2Cl)o1 -0.9%, CN(Cc1ccccc1)C(=O)CCC1CCN(C(=O)CC2=CCCCC2)CC1 0.7%, O=C1CC(SC(=Nc2ccccc2)Nc2ccccc2)C(=O)N1c1ccc(Cl)cc1 (stereo not given) 6.2%, N#Cc1c(N)nc(SCC(=O)C23CC4CC(CC(C4)C2)C3)c(C#N)c1-c1ccc(Cl)cc1 0.2%, Cc1c(-n2c(SC(C)C(=O)NC(N)=O)nc3ccccc3c2=O)c(=O)n(-c2ccccc2)n1C (stereo not given) -4.9%, Cc1ccc(N/N=C(\C#N)C(=N)N2CCCCC2)cc1 2.6%, COCCCNC(=O)c1ccccc1-c1cc(C)no1 -3.6%, CCCn1cc(CN2CCC(n3nccc3NC(=O)c3ccc4c(c3)OCO4)CC2)c(C)n1 6%, O=C(O)CC/C(=N\NC(=O)CNC(=O)/C=C/c1ccccc1)c1ccccc1 2.6%, Cc1ccc(N(CC(O)CON=C2c3ccccc3-c3ccccc32)S(C)(=O)=O)cc1 (stereo not given) 2.5%, COc1c(F)c(F)c(C(=O)Nc2ccc(NC(=O)c3ccco3)cc2)c(F)c1F 9.4%, CN(C)/C=N/c1[nH]ncc1C#N -2%, CC(C)c1nc(N2CCN(C(=O)c3ccco3)CC2)c2c3c(sc2n1)CCCC3 98.6%, CC(c1nnnn1C(C)(C)C)N(Cc1cccnc1)Cc1ccccc1Cl (stereo not given) 11.1%, CCc1nnc(NS(=O)(=O)c2ccc(NC(=O)Nc3ccc(OC)cc3)cc2)s1 -0.7%, C/C(CC(=O)N1CCN(C=O)CC1)=N\NC(=O)c1cc2ccccc2cc1O 5.8%, Cc1c(CCOC(=O)CC23CC4CC(CC(C4)C2)C3)sc[n+]1CC(=O)c1ccc(Br)cc1 58.4%, CCN1C(=NCCc2cccnc2)N[C@@H](c2ccccc2)C(C(=O)OC)=C1C -18.1%, COc1ccc2c(c1)NC(c1cc(Cl)cc(Cl)c1O)c1cccn1-2 (stereo not given) 3.9%, O=C(O)c1cc(NS(=O)(=O)c2ccc(NCc3ccccc3)c([N+](=O)[O-])c2)cc(C(=O)O)c1 58.9%, Cc1ccc(OCCCn2ccnc2)c([N+](=O)[O-])c1 11.8%, CN(c1ccc(C(=O)NCCSCc2ccccc2)cc1)S(=O)(=O)c1ccccc1 -5.5%, COc1cc(S(=O)(=O)Nc2ccccc2)ccc1N=Cc1c(C)[nH]n(-c2ccc(C)cc2)c1=O 7.7%, Cc1cccc(C)c1NC(=O)CN(C)CC(=O)Nc1cc(Cl)ccc1C#N 6.8%, CCCSc1ncc(Cl)c(C(=O)Nc2ccc(S(=O)(=O)Nc3ncccn3)cc2)n1 7.3%, COc1ccc(CCN2C(=O)c3[nH]nc(-c4ccccc4O)c3C2c2cccc(Cl)c2)cc1 (stereo not given) 4.8%, Cc1cc(SCc2ccc(Br)cc2)nc(=O)[nH]1 -5.2%, CCOCCc1nn2c(=O)cc(CSCC(=O)Nc3ccc(OC)cc3)nc2s1 16.4%, CCCN1C2CCCC1CC(NC(=O)c1cc(OC)cc(OC)c1)C2 (stereo not given) 4.9%, COC(=O)C1=CN(C(C)C)C=C(C(=O)OC)C1c1cc(Br)c(OC)c(OC)c1 0.5%, CC(=O)N(C(C)=O)c1nc(-c2ccccc2)cn1/N=C/c1ccccc1 7.8%, CC(=O)N1CCN(c2ccc(NC(=O)c3ccc([N+](=O)[O-])cc3Cl)cc2)CC1 3.5%, N=c1n(CC(=O)c2cccc([N+](=O)[O-])c2)c2ccccc2n1Cc1ccccc1 28.3%, CCOC(=O)C1=C(C)NC(=O)NC1c1ccccc1Cl (stereo not given) 14%, O=C(NCCCN1CCN(c2ccc(F)cc2)CC1)NC12CC3CC(CC(C3)C1)C2 -1.6%, Clc1ccc(-n2nnnc2-c2cnc(-c3ccncc3)nc2-c2cccs2)cc1 6.4%, O=C(c1ccccc1)N1N=C(c2ccccc2)CC1c1ccccc1[N+](=O)[O-] (stereo not given) 4%, COC(=O)c1c(NC(NC(C)=O)C(Cl)(Cl)Cl)sc2c1CCCC2 (stereo not given) 13.5%, O=C(NNC(=S)NCc1ccccc1)c1ccc(Br)o1 13.5%, c1ccc2c(c1)OCC(c1csc3ncnc(N4CCOCC4)c13)O2 (stereo not given) 18.5%, COc1cc(NC(=O)CN2CCCCC2)c(C)cc1[N+](=O)[O-] 10.9%, COc1ccccc1NC(=S)NC(NC(=O)c1ccco1)C(Cl)(Cl)Cl (stereo not given) 3.2%, Nc1cc(=O)[nH]c(SC/C=C/c2ccccc2)n1 -21.6%, COc1ccc(OCc2nnc(SCC(=O)Nc3ccccc3F)o2)cc1 -6.5%, Cc1ccc(C)c(NC(=O)NNC(=O)CCc2ccccc2)c1 11%, CCOC(=O)CSc1nnc(Cn2nnc(-c3ccccc3)n2)n1CC 16%, N#CC(C#N)=C1C=C2C=C(N3CCCCC3)CCC2CC1 (stereo not given) 3.1%, O=C1NC(=S)N/C1=C/c1cc2c(cc1[N+](=O)[O-])OCO2 4.7%, CC1CCCN(C(=O)Cn2nnc(-c3ccccc3F)n2)C1 (stereo not given) 4.4%, C#CCOc1c(Br)cc(/C=N/O)cc1OCC -2.8%, COc1ccc(S(=O)(=O)N(CC(=O)NCc2ccncc2)c2cc(C)cc(C)c2)cc1OC 14.3%, CN(C(=O)C1CCC1C(=O)O)c1nc(-c2ccc(Cl)s2)cs1 (stereo not given) 11.8%, O=S(=O)(NC1CCCCC1Oc1ccccc1)c1ccc(Cl)cc1 (stereo not given) 12.4%, O=C(O)c1cc(Nc2cc(Cl)c3nonc3c2[N+](=O)[O-])ccc1O -3.1%, Cc1nc(N2CCN(C(=O)c3cccs3)CC2)c2c3c(sc2n1)CCCC3 36.3%, O=C(Nc1cccc(F)c1)NC1CCN(Cc2ccccc2)CC1 6%, O=C(N/N=C/c1ccc(O)cc1)c1cc(C23CC4CC(CC(C4)C2)C3)[nH]n1 -6.9%, O=C(CSc1nc2ccccc2o1)Nc1ccccc1N1CCOCC1 -2.4%, Cc1cc2nc(-c3ccc[nH]c3=O)n(Cc3cccc(F)c3)c2cc1C 8.3%, Cc1ccc(-n2c(C)csc2=N)cc1 6.4%, COc1cccc(NCc2cc3c(C(C)(C)C)nn(-c4ccccc4)c3[nH]c2=O)c1 22.7%, Cc1ccc(-c2noc(CSc3nnc(Cc4cccs4)n3-c3ccccc3)n2)cc1 16.9%, CCc1ccc2oc(C(=O)NC3CCS(=O)(=O)C3)cc(=O)c2c1 (stereo not given) 0.2%, COc1ccc(OC)c(-c2csc(NC(=O)c3ccc(OCC4CCCO4)cc3)n2)c1 (stereo not given) -3%, NC(=O)C1CCN(C(=O)C2CC(=O)N(c3ccc(F)cc3)C2)CC1 (stereo not given) -0.2%, COc1ccc(C2c3ccc(O)cc3Oc3ncn4nc(-c5ccncc5)nc4c32)cc1OC (stereo not given) 5.3%, NC(=O)[C@@H]1CCOc2c(F)cc([N+](=O)[O-])cc2C(=O)N[C@@H](CO)C(=O)NCC(=O)N1 1.8%, COc1cccc(Nc2cc(C)c3ccccc3n2)c1 6.5%
